Experimental data taken from PubChem BioAssay AID2283097 (EPA ToxCast).
Records with an inconclusive call do not appear. Calls of active or inactive are those of the source. The calls were made as follows: active = hit-call score of the fitted dose curve at least 0.9, where 1 is the maximum; inconclusive = response in the unintended direction; inactive = score below 0.9.

Target: human CYP1B1, CYP1B1 (gene 1545) (UniProt Q16678)
Assay: NVS_ADME_hCYP1B1: NovaScreen (NVS) CYP450-related Enzyme Activity (ADME) Assay for human CYP1B1
Protocol: NVS_ADME_hCYP1B1 is a biochemical, single-readout assay that uses extracted gene-proteins in a cell-free assay. Measurements were taken 1 hour after chemical dosing in a 96-well plate.NVS_ADME_hCYP1B1 is one of one assay component(s) measured or calculated from the NVS_ADME_hCYP1B1 assay. It is designed to make measurements of enzyme activity, a form of enzyme reporter, as detected with fluorescence intensity signals by Fluorescence technology.Data from the assay component NVS_ADME_hCYP1B1 was analyzed into 1 assay endpoint. This assay endpoint, NVS_ADME_hCYP1B1, was analyzed in the positive analysis fitting direction relative to Acetonitrile as the negative control and baseline of activity. Using a type of enzyme reporter, loss-of-signal activity can be used to understand changes in the enzymatic activity as they relate to the gene CYP1B1. Furthermore, this assay endpoint can be referred to as a primary readout, because this assay has produced multiple assay endpoints where this one serves a enzymatic activity function. To generalize the intended target to other relatable targets, this assay endpoint is annotated to the cyp intended target family, where the subfamily is xenobiotic metabolism. […]

Chain of human CYP1B1, CYP1B1 (gene 1545) (Q16678 whole entry, looked up): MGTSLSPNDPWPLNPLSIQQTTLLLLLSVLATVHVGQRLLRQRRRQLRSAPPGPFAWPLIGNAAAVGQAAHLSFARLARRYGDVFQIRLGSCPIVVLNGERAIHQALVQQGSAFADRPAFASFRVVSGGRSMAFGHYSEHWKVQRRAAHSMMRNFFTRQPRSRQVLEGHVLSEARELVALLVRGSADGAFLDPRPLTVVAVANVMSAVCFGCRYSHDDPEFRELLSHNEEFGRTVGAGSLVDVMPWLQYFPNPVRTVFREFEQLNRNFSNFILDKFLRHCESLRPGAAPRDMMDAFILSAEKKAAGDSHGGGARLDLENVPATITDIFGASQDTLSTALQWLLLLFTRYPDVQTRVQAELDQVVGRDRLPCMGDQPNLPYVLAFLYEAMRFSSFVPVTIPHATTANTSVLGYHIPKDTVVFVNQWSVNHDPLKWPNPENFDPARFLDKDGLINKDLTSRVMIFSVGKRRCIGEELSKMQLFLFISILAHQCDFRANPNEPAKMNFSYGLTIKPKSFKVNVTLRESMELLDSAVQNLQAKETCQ

Structure (SMILES)	AC50
c1ccc2[nH]c(-c3cscn3)nc2c1	6.26 µM (active)
C#CCOC(=O)[C@@H](C)Oc1ccc(Oc2ncc(Cl)cc2F)cc1	2.14 µM (active)
